14 compounds from PubChem BioAssay can be followed below.

Structures are written as SMILES. For some assays here: Potency and affinity values are given separately. The list shows a part of the results. Activity calls are given as the source filed them. Unless noted, how the calls were made is not given here.

In experiment [1] the target is Cell division control protein 42 homolog (Homo sapiens) (UniProt P60953). As to the kind of experiment: activated mutant Cdc42 GTP-binding inhibitors, dose response, biochemical, multiplex bead flow cytometry, Bodipy-FL-GTP (AID 1333;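 active means fitted half-maximal concentration within the tested dose range, moderate curve steepness, a statistically real signal drop, and little compound fluorescence or tag-binding interference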). In general terms: In flow cytometry, cells or beads pass a laser one at a time.
Experiment [2] has the same target. The experiment can be described thus: wildtype Cdc42 GTP-binding inhibitors, dose response, biochemical, multiplex bead flow cytometry, Bodipy-FL-GTP (AID 1334;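 active means fitted half-maximal concentration within the tested range, moderate curve steepness, significant signal drop, and little compound fluorescence or bead-linkage interference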). To be noted: bead-based flow cytometry, Bodipy-FL-GTP binding to GST-Cdc42; at 100 µM (top of the series).
Experiment [3] deals with Ras-related protein Rab-7a (dog), GTP binding. As to the kind of experiment: Rab7 GTP binding inhibitors, potency, dose response, biochemical, wildtype, multiplex bead flow cytometry (AID 1336).
Experiment [4] addresses Ras-related C3 botulinum toxin substrate 1 (Homo sapiens) (UniProt P63000). As to the kind of experiment: wildtype Rac1 GTP binding inhibitors, dose response, biochemical, multiplex bead flow cytometry (AID 1340;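 active means dose curve with midpoint inside tested range, moderate steepness, plateau gap beyond fit error, low compound glow and bead-link interference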). Particulars: GST-Rac1 beads, Bodipy-FL-GTP binding; at 100 µM (top of the series).
Experiment [5] has as its target GTPase HRas (Homo sapiens) (UniProt P01112). As to the kind of experiment: activated Ras mutant GTP binding inhibitors, dose response, biochemical, multiplex bead flow cytometry (AID 1341;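 active means dose-response curve with midpoint inside the tested range, moderate steepness, significant amplitude and little compound fluorescence or bead-attachment interference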;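 further: GST-tagged constitutively activated Ras mutant immobilized on beads and multiplexed with other GTPases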).
A short description of experiment [6]: RPL19A-GFP modulators, yeast TOR pathway, confirmation, cell-based, S. cerevisiae, flow cytometry, cherry picks, mother/daughter gates (AID 2270;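 active means GFP response below 50% of the DMSO control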). To be noted: S. cerevisiae RPL19A-GFP strain, 3 h, at 10 µM, stronger effect = lower value, 100 = same GFP as DMSO wells.
The nature of experiment [7]: LAP4-GFP expression modulators in yeast, confirmation, cell-based, cherry picks, flow cytometry, mother/daughter gates (AID 2271;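 active means GFP response above 150% of the DMSO control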;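 further: ratio of sample to DMSO plate mean so 100% equals DMSO level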). To be noted: S. cerevisiae LAP4-GFP strain, 3 h, at 10 µM, stronger effect = higher value.
Experiment [8] is described as follows: modulators of MEP2-GFP levels in yeast, confirmation, S. cerevisiae, flow cytometry GFP, cherry picks (AID 2272;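 active means GFP response above 150% of the DMSO control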;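 further: ratio of well signal to plate DMSO mean so 100% equals DMSO level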). To be noted: S. cerevisiae MEP2-GFP strain, 3 h, at 10 µM, stronger effect = higher value.
Experiment [9] in a line: AGP1-GFP expression modulators, hit retest, confirmation, cell-based, flow cytometry, S. cerevisiae, cherry picks (AID 2273;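 active means GFP response above 150% of the DMSO level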;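 further: median GFP channel fluorescence over the whole cell population gate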). To be noted: S. cerevisiae AGP1-GFP strain, 3 h, at 10 µM.
Experiment [10] is described as follows: modulators of CIT2-GFP expression in yeast, confirmation, S. cerevisiae, GFP fusion, cherry picks, mother/daughter gates (AID 2274;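 active means GFP response above 150% of the DMSO level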). Particulars: S. cerevisiae CIT2-GFP strain, flow cytometry, 3 h, at 10 µM, stronger effect = higher value.
For experiment [11], the target named is Regulator of G-protein signaling 16 (Homo sapiens) (UniProt O15492). The experiment can be described thus: modulators of RGS–Galpha-o binding, primary screen, biochemical, multiplexed beads, flow cytometry, RGS4/7/8/16/19 (AID 1504).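 Further: fluorescently labeled Galpha-o bound to GDP with aluminium fluoride binding biotinylated RGS beads.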 To be noted: multiplexed bead flow cytometry, measured here: RGS16 interaction, at 10 µM.
Experiment [12] concerns the target Regulator of G-protein signaling 4 (Homo sapiens) + Guanine nucleotide-binding protein G(o) subunit alpha (Homo sapiens) (UniProt P49798+P09471). The description is as above. To be noted: multiplexed bead flow cytometry, at 10 µM.
The target in experiment [13] is Regulator of G-protein signaling 7 (Homo sapiens) (UniProt P49802). The experiment is described as above. Particulars: multiplexed bead flow cytometry, measured here: RGS7 interaction, at 10 µM.
The target in experiment [14] is Regulator of G-protein signaling 8 (Homo sapiens) (UniProt P57771). The description is as above. To be noted: multiplexed bead flow cytometry, measured here: RGS8 interaction, at 10 µM.
Experiment [15] can be described thus: disruption of biotin probe capture by avidin, counter-screen for RGS protein interaction modulators, biochemical, flow cytometry, bead-based (AID 1783;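 active means inhibition above 50%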;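 further: median green fluorescence of gated singlet beads compared with DMSO control wells; 0% = DMSO wells and 100% = complete loss of bead fluorescence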). To be noted: streptavidin beads, fluorescein-biotin binding, at 10 µM, stronger effect = higher value. Background: The purpose of a counterscreen is to sort out artefacts and off-target activity.
For experiment [16], the target named is Guanine nucleotide-binding protein G(o) subunit alpha (Homo sapiens) (UniProt P09471). As to the kind of experiment: RGS8-Galphao binding modulators, confirmation, biochemical, multiplexed bead flow cytometry, single concentration (AID 1836; in the data active means binding response below about 72% or above about 130%; inactive means in between;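 further: Galphao activated as GDP AlF4 complex before binding bead RGS8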). To be noted: bead-based flow cytometry RGS8-Galphao binding, fluorescence; at 10 µM; actives lie on both sides.
Experiment [17] shares this target. As to the kind of experiment: RGS7-Galphao binding modulators, confirmation, biochemical, multiplexed bead flow cytometry, single concentration (AID 1837; in the data active means response below about 75% or above about 130%; inactive means in between;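 further: fluorescent Galphao activated with GDP and aluminum fluoride binding bead-coupled RGS7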). To be noted: bead-based flow cytometry RGS7-Galphao binding; at 10 µM; actives lie on both sides.
The target of experiment [18] is Regulator of G-protein signaling 16 (Homo sapiens) + Guanine nucleotide-binding protein G(o) subunit alpha (Homo sapiens) (UniProt O15492+P09471). The experiment can be described thus: modulators of RGS16-Galphao protein binding, confirmation, biochemical, single concentration, multiplexed bead flow cytometry (AID 1838; in the data active means response below about 74% or above about 130%; inactive means in between;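 further: Galphao activated as the GDP aluminium fluoride complex binding bead-coupled RGS16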). To be noted: bead-based flow cytometry, at 10 µM, actives lie on both sides.

Experiment [19] has as its target Guanine nucleotide-binding protein G(o) subunit alpha (Homo sapiens) (UniProt P09471). As to the kind of experiment: modulators of RGS4-Galphao protein binding, confirmation, biochemical, single concentration, multiplexed bead flow cytometry (AID 1840; in the data active means binding response below about 74% or above about 130%; inactive means in between). Particulars: at 10 µM, actives lie on both sides.
In experiment [20] the target is Guanine nucleotide-binding protein G(o) subunit alpha (Homo sapiens) + Regulator of G-protein signaling 19 (Homo sapiens) (UniProt P09471+P49795). As to the kind of experiment: regulators of RGS19-Galphao binding, confirmation, biochemical, single point, multiplexed bead flow cytometry (AID 1841; in the data active means response below about 50% or above about 160%; inactive means in between;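 further: 100% = no compound control and 0% = blank background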). To be noted: bead-based flow cytometry RGS19-Galphao binding; at 10 µM; actives lie on both sides.

[21] abbreviates: measured here: daughter cell gate.
[22] abbreviates: measured here: mother cell gate.

Guanine nucleotide-binding protein G(o) subunit alpha (Homo sapiens), sequence (P09471 whole entry, looked up): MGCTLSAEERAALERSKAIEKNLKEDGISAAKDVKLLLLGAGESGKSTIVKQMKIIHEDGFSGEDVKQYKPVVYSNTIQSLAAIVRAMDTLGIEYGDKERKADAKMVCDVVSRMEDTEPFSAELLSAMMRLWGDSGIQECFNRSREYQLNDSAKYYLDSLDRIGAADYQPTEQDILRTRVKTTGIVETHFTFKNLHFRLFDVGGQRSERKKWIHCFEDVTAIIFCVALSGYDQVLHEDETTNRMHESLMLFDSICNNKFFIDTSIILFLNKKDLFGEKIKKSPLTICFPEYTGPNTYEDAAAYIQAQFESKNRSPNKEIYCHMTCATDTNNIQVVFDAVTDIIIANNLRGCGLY
Cell division control protein 42 homolog (Homo sapiens), sequence (P60953 whole entry, looked up): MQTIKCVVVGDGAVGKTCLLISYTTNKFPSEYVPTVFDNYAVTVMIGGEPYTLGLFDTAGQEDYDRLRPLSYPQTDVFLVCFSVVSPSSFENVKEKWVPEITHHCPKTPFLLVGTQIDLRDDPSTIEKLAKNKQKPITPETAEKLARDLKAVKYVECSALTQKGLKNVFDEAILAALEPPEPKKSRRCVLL
Regulator of G-protein signaling 4 (Homo sapiens) + Guanine nucleotide-binding protein G(o) subunit alpha (Homo sapiens), sequence (P09471 whole entry, looked up): as the sequence (P09471 whole entry, looked up) above
Regulator of G-protein signaling 4 (Homo sapiens) + Guanine nucleotide-binding protein G(o) subunit alpha (Homo sapiens), sequence (P49798 whole entry, looked up): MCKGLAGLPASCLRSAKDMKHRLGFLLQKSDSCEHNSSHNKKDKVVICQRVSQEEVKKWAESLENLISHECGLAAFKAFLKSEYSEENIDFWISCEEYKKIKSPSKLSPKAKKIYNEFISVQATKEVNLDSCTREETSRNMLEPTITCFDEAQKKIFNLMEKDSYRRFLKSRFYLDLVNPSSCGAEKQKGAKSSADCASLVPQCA
Guanine nucleotide-binding protein G(o) subunit alpha (Homo sapiens) + Regulator of G-protein signaling 19 (Homo sapiens), sequence (P09471 whole entry, looked up): as the sequence (P09471 whole entry, looked up) above
Guanine nucleotide-binding protein G(o) subunit alpha (Homo sapiens) + Regulator of G-protein signaling 19 (Homo sapiens), sequence (P49795 whole entry, looked up): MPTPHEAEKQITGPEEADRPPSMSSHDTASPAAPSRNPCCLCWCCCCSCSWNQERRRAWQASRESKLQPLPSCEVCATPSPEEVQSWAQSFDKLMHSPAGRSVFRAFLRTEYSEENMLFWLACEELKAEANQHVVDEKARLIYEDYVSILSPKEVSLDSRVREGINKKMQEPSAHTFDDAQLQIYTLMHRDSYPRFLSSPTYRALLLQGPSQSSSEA
Regulator of G-protein signaling 16 (Homo sapiens) + Guanine nucleotide-binding protein G(o) subunit alpha (Homo sapiens), sequence (O15492 whole entry, looked up): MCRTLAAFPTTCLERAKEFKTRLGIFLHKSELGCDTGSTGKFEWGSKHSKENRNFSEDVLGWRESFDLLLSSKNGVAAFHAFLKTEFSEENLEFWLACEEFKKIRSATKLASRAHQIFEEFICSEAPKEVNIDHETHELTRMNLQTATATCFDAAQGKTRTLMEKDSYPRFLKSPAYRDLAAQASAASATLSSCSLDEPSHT
Regulator of G-protein signaling 16 (Homo sapiens) + Guanine nucleotide-binding protein G(o) subunit alpha (Homo sapiens), sequence (P09471 whole entry, looked up): as the sequence (P09471 whole entry, looked up) above

`Cc1ccc(-n2c(O)c(/C=N/c3ncc(Br)cc3Br)c(=O)[nH]c2=O)cc1`: the call in experiment [1], in experiment [3] and in experiment [5] was inactive. In addition, the fluorescence, percent of control (lower = inhibition) in experiment [2] worked out at 49.1%. In addition, the GTP binding signal, raw median fluorescence (lower = inhibition) (MCF (arbitrary fluorescence units)) in experiment [4] came out at 59.9.

On to `O=c1[nH]c(=S)[nH]c(O)c1N=Nc1cc2c(cc1[N+](=O)[O-])OCO2`, for which the compound was classed as inactive in experiment [1], in [3] and in [5]. In addition, the fluorescence, percent of control (lower = inhibition) in [2] is 24.3%. In experiment [4], this compound showed a GTP binding signal, raw median fluorescence (lower = inhibition) (MCF (arbitrary fluorescence units)) of 211.

On to `Cc1nc2c(=O)n(C)c(=O)nc-2n(C)n1`, for which the compound was classed as inactive in [3] and in [5]. Moreover, the GTP binding signal, raw median fluorescence (lower = inhibition) (MCF (arbitrary fluorescence units)) in experiment [4] is 251.

`CC[C@@H]1C(=O)OC[C@@H]1Cc1cncn1C`: the GFP response vs DMSO in experiment [6] was 99.5% (inactive); in experiment [6] (setting [21]), 98.3%; in experiment [6] (setting [22]) it was 100%; in experiment [8] it was 104% (inactive). Also, the GFP response relative to DMSO in experiment [7] was 102% (inactive); in experiment [7] (measured here: daughter cell gate response), 101%; in [7] (measured here: mother cell gate response), 102%. In addition, the GFP response, % of DMSO in [9] is 103% (inactive); in experiment [10], 99.3% (inactive); in experiment [10] (setting [21]) it was 98.3%; in experiment [10] (setting [22]) it was 100%.

Take `O=c1[nH]c(=S)[nH]c(O)c1N=Nc1ccc(S(=O)(=O)N2CCc3ccccc32)cc1`: the compound was classed as inactive in [1], in [3] and in experiment [5]. Further, in [2], the fluorescence, percent of control (lower = inhibition) came out at 44.9%. Further, the GTP binding signal, raw median fluorescence (lower = inhibition) (MCF (arbitrary fluorescence units)) in experiment [4] came to 312.

Consider `COc1ccc(-c2cc(=NCCCCCC(=O)O)c3cc(C)ccc3o2)cc1`, for which the compound was classed as inactive in [1], in [3] and in experiment [5]. Further, the fluorescence, percent of control (lower = inhibition) in experiment [2] turned out to be 34.9%. The GTP binding signal, raw median fluorescence (lower = inhibition) (MCF (arbitrary fluorescence units)) in experiment [4] was determined as 132.

Regarding `CC1(C)CC(n2[nH]c(=O)c3c2NC(=O)CSC3c2ccccc2)CCO1` (configuration not stated), the outcome in experiment [1], in experiment [3] and in [5] was inactive. The fluorescence, percent of control (lower = inhibition) in [2] turned out to be 35.5%. The GTP binding signal, raw median fluorescence (lower = inhibition) (MCF (arbitrary fluorescence units)) in experiment [4] was 266.

`Cc1ccc(C)c(OCCCn2cc(C(=O)O)c3ccccc32)c1`: the outcome in experiment [1], in experiment [3] and in [5] was inactive. The fluorescence, percent of control (lower = inhibition) in experiment [2] came to 61.7%. The GTP binding signal, raw median fluorescence (lower = inhibition) (MCF (arbitrary fluorescence units)) in [4] was found to be 36.2.

Take `O=C(O)c1cn(Cc2ccc(F)cc2)c2ccccc12`: the compound was called inactive in experiment [1], in experiment [3] and in experiment [5]. In addition, the fluorescence, percent of control (lower = inhibition) in experiment [2] was 106%. In [4], this compound displayed a GTP binding signal, raw median fluorescence (lower = inhibition) (MCF (arbitrary fluorescence units)) of 91.8.

On to `CN1C(=O)N(C)C(=O)C2(Cc3c(ccc4ccccc34)N(C)C2)C1=O`, for which the result in [1], in [3] and in experiment [5] was inactive. In [2], the fluorescence, percent of control (lower = inhibition) came to 34.8%. Further, the GTP binding signal, raw median fluorescence (lower = inhibition) (MCF (arbitrary fluorescence units)) in experiment [4] was 230.

Take `O=C(O)c1cn(Cc2ccccc2F)c2ccccc12`: the compound was classed as inactive in [1], in [3] and in experiment [5]. The fluorescence, percent of control (lower = inhibition) in experiment [2] was 93%. Further, in experiment [4], the GTP binding signal, raw median fluorescence (lower = inhibition) (MCF (arbitrary fluorescence units)) worked out at 68.4.

As to `CN(C)c1ccc(/C=C/C=C2/C(=O)NC(=O)N(c3ccccc3)C2=O)cc1`, the compound was called inactive in experiment [1], in experiment [3] and in experiment [5]. Further, in [2], the fluorescence, percent of control (lower = inhibition) was determined as 23.6%. Further, in experiment [4], the GTP binding signal, raw median fluorescence (lower = inhibition) (MCF (arbitrary fluorescence units)) turned out to be 155.

As for `Cc1nn(Cc2ccccc2)c(Cl)c1C(=O)O`, the fluorescence, percent of control (lower = inhibition) in experiment [2] came to 45.4%. Besides, in experiment [4], the GTP binding signal, raw median fluorescence (lower = inhibition) (MCF (arbitrary fluorescence units)) was 270. Moreover, the outcome in [5] was inactive.

Regarding `CC(C)N(CC#CCC1(O)c2ccccc2-c2ccccc21)C(C)C`, the RGS16–Galpha-o binding response in experiment [11] turned out to be 180%. Besides, in experiment [12], the RGS4–Galpha-o binding response is 106% (active). This compound also showed an RGS7–Galpha-o binding response in experiment [13] of 107%. In experiment [14], this compound showed an RGS8–Galpha-o binding response of 122%. Also, the inhibition in experiment [15] was 0.7% (inactive). The binding response (% of control) in experiment [16] is 98.5% (inactive); in [19], 99.5% (inactive). The response (percent of control binding) was 99.5% (inactive) in [17] and 110% (inactive) in experiment [20]. Further, in experiment [18], the response (% of control binding) is 101% (inactive).

As usually defined, the inhibition is the change of the read-out against control, counted positive when it falls.
